Experimental data reported in PubChem BioAssay (NCI).
Compounds without any hit were thinned out: in the full panel of roughly 79,000, 15% have a hit. Values without a mark were called inactive. The source made the active and inactive calls. Cut-off read from the data, not from the text of the source: active = growth inhibition above about 70%; inactive = the rest.

Assays:
[1] = NCI Yeast Anticancer Drug Screen. Data for the rad50 strain (AID 155);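 note: 0% = growth of vehicle-only cultures of the same strain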; settings: S. cerevisiae rad50 strain growth inhibition; at 50.0 µM; stronger effect = higher value
Method in brief: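 Vehicle-treated cultures provide the reference for the growth inhibition reported for compound-exposed, repair-deficient yeast.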

[2] = NCI Yeast Anticancer Drug Screen. Data for the mec2-1 strain (AID 157); settings: S. cerevisiae mec2-1 strain, at 50.0 µM, stronger effect = higher value
Method in brief: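 Yeast mec2-1 mutant treated with compound. Readout: growth inhibition vs vehicle controls.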

[3] = NCI Yeast Anticancer Drug Screen. Data for the sgs1 mgt1 strain (AID 161);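 note: 0% = growth of cultures given vehicle only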; settings: S. cerevisiae sgs1 mgt1 strain, at 50.0 µM, stronger effect = higher value
Method in brief: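 Inhibition of yeast growth, normalised to vehicle-treated controls, is reported for a strain bearing genetic alterations in DNA damage repair.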

[4] = NCI Yeast Anticancer Drug Screen. Data for the cln2 rad14 strain (AID 165);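 note: 0% = growth equal to vehicle treated cultures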; settings: S. cerevisiae cln2 rad14 strain, at 50.0 µM, stronger effect = higher value
Method in brief: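 cln2 rad14 yeast strain; compound exposure; growth inhibition read vs vehicle controls.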

[5] = NCI Yeast Anticancer Drug Screen. Data for the bub3 strain (AID 167); settings: S. cerevisiae bub3 mutant strain, at 50.0 µM, stronger effect = higher value
Method in brief: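 Mutant yeast screening strain plus compound; vehicle-treated cultures serve as the 0% inhibition reference.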

[6] = NCI Yeast Anticancer Drug Screen. Data for the mlh1 rad18 strain (AID 175); settings: S. cerevisiae mlh1 rad18 strain growth inhibition; at 50.0 µM; stronger effect = higher value
Method in brief: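 Yeast w/ defined DNA-repair lesions; compound exposure; growth vs vehicle controls → % inhibition.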

Row | SMILES | growth inhibition [1] | growth inhibition [2] | growth inhibition [3] | growth inhibition [4] | growth inhibition [5] | growth inhibition [6]
1 | CCN(CC)C(=O)NCCCCCCNC(=O)N(CC)CC | -20.2% | -36.8% | -27.8% | -20% | -29.2% | -23.6%
2 | Nc1ccc(C(=O)Nc2ccc(NC(=O)c3ccco3)c(O)c2)cc1 | 2.5% | -11.3% | 31.6% | 13.4% | 20.7% | 10.1%
3 | COC(OC)C1(CCc2ccccc2)NC(=O)N(C)C1=O (configuration not stated) | -17.4% | 2.2% | 5.6% | -19.9% | 25.6% | -0.65%
4 | O=C1c2cc([N+](=O)[O-])ccc2-c2c(I)cccc21 | 4.25% | 2.7% | -5.35% | 5.75% | -9.25% | -6.45%
5 | CN1C(=O)C2C=CC1c1ccccc12 (configuration not stated) | -0.75% | -3.95% | -8.8% | -37% | -6.5% | 2.55%
6 | CC1SC2(C(=O)Nc3ccccc32)N(c2ccc(Cl)cc2)C1=O (configuration not stated) | 21.6% | 10.3% | -12.4% | 23.9% | 60.5% | 10.7%
7 | CN1CCC(O)(C(C)(C)C)CC1 | -5.05% | -5.15% | 3.65% | 10.9% | -3.7% | -68.9%
8 | Cc1c(CCCl)c(=O)n2c([nH]c3ccccc32)c1C#N | 56.5% | -56.5% | 18.6% | 5.2% | -52.1% | 62%
9 | O=[N+]([O-])c1ccc(SN2CCCCC2CC2CCCCC2)c([N+](=O)[O-])c1 (configuration not stated) | 19.9% | -4.6% | -18.9% | -2.25% | 1.3% | 3.1%
10 | CCC(=O)C(=O)c1ccccc1 | -12.9% | -6.5% | -0.4% | -2.35% | -1.05% | 3.2%
11 | CC(CC(O)CCCN(C)C)CC(C)(C)C (configuration not stated) | 46.5% | 39.8% | 43.4% | 22.1% | 24.3% | 37.5%
12 | CCc1ccc2[nH]nc(CCC(=O)O)c(=O)c2c1 | -1.5% | -4.7% | -13.2% | -12.4% | -23.2% | -7.05%
13 | CN1CCN(Cc2cc(C(C)(C)C)cc(-c3ccccc3)c2O)CC1 | 39.4% | -25.1% | 6.9% | 6.45% | 8% | 25.6%
14 | Fc1nc2nc(C(F)(F)F)[nH]c2nc1F | 15.8% | -0.85% | -23.9% | -59.5% | 0.85% | 7.6%
15 | COC(=O)C1=CC2C(C1)C1CC2C(OC(C)=O)C1N(C)C (configuration not stated) | 15.8% | 6% | -0.55% | -31.8% | 6.35% | 17.4%
16 | COc1ccc(CNc2ccccc2C(=O)O)cc1OC | 11.2% | 2.8% | -1.95% | 31.4% | 32.8% | 8.65%
17 | N#CCc1ccc(Nc2cc(=O)[nH]c(=O)[nH]2)cc1 | -7.5% | 1.5% | 3.65% | -35.1% | -7.5% | -7.55%
18 | O=C1C(Cl)=C(NCCCN2CCN(CCCNC3=C(Cl)C(=O)c4ccccc4C3=O)CC2)C(=O)c2ccccc21 | 44.5% | 27.8% | 33.1% | 9.45% | 6.35% | 33.6%
19 | O=C1C(Cl)(Cl)C(=O)C(Cl)(Cl)C(=O)C1(Cl)Cl | 20.2% | 24.5% | 47% | 0.4% | 16.3% | 31.7%
20 | CN(C)Cc1[nH]c2ccccc2c1C(=O)c1ccccc1 | -4.55% | -8.85% | -12.2% | -18.7% | -25.5% | -25.6%
21 | CC(C)(C)C1CCCC(=O)C1 (configuration not stated) | 8.3% | -5.15% | 3.5% | 10.3% | 6.85% | 3.15%

Row | SMILES | growth inhibition [1] | growth inhibition [2] | growth inhibition [3] | growth inhibition [4] | growth inhibition [5] | growth inhibition [6]
22 | Cc1ccc(/C=N/S(=O)(=O)Cc2ccccc2)cc1 | -11.6% | 3.8% | 10.2% | 4.9% | 0.15% | -0.15%
23 | N#CCCCN1C(=O)c2ccccc2C1=O | -22.1% | -18.9% | -8.25% | 21% | -15.5% | -18.4%
24 | c1ccc([Si](c2ccccc2)(c2cccs2)c2cccs2)cc1 | -8.35% | 6.35% | 12.5% | 7.85% | 3.6% | 26%
25 | CN(C)c1nc(N(C)C)nc(N(C)C=O)n1 | -4.9% | -21.9% | -30.7% | -2.85% | -27.6% | -5.55%
26 | COc1cc2ccccc2ccc1=O | 13.4% | 7.95% | -6.45% | -3.55% | 13.6% | 4.5%
27 | CCC(C)N=C1NS(=O)(=O)c2ccccc21 (configuration not stated) | 9.5% | -3.3% | -2.4% | 33.2% | -8.55% | 7.85%
28 | O=S(=O)(O)c1ccccc1 | -16.6% | -8.5% | -6.05% | -2.25% | 0.15% | 1.25%
29 | Cc1ccc(S(=O)(=O)N2CCOCC2)cc1 | -2.9% | -20.1% | -13.3% | 15.5% | -0.7% | -30.4%
30 | CC1=NC(C(=O)O)CC1C (configuration not stated) | 1.15% | 4% | -5.35% | -7.7% | 1.45% | -1.3%
31 | OC(c1cccnc1)C(CCc1ccccn1)c1ccccn1 (configuration not stated) | 2.65% | 13.1% | -4.6% | -46% | 4.3% | 4%
32 | C1C[OH+]CC[OH+]CCNCC[OH+]CC[OH+]CCN1.Cl.[Cl-].[Pt+4] | 8.7% | -9.3% | 6.25% | 10.4% | -3.65% | 7%
33 | CCc1cc2c(cc1C(=O)CCN1CCCC1)C(C)(C)CCC2(C)C | 99.5% (active) | 99.7% (active) | 98.5% (active) | 99.5% (active) | 99.5% (active) | 99.8% (active)
34 | N#Cc1cccc(-c2ccc(-c3ccccc3)o2)c1 | 31.6% | 27.4% | 27.1% | -7.25% | 60.9% | 20.4%
35 | CC(Oc1ccc(Br)cc1Br)C(=O)O (configuration not stated) | 4.1% | -16.2% | 1.2% | 23.2% | -14.5% | 19.1%
36 | COc1cc([N+](=O)[O-])c(S(=O)(=O)O)cc1-n1nc(-c2ccccc2)n[n+]1-c1cc(S(=O)(=O)[O-])c([N+](=O)[O-])cc1OC | -5.65% | 4.15% | -13.3% | -22.7% | -20.4% | 16.2%
37 | CN(C)c1ccc(/C=N/NC=O)c(Cl)c1 | 0.15% | 8.25% | -0.6% | 11.3% | -0.65% | -15.3%
38 | COc1ccc2nc3cc(Cl)ccc3c(NC(C)CCCN(C)C)c2n1 (configuration not stated) | 44.8% | 42.8% | 64.2% | 31.2% | 46.3% | 65%
39 | O=C(NC1CCC(CC2CCC(NC(=O)C34CC5CC(CC(C5)C3)C4)CC2)CC1)C12CC3CC(CC(C3)C1)C2 (configuration not stated) | -13% | 7.6% | 19.3% | -6.25% | -1.85% | 4.35%
40 | C1=CCc2cc3c(cc2=C1)C=c1ccccc1=3 | -12.3% | -19.4% | -11.2% | -5.9% | -8.2% | -19.4%
41 | S=C1N=C(Cl)C2(NN1)c1ccccc1-c1ccccc12 | 17.9% | -16.1% | -1.15% | -14.5% | -11.7% | 32%
42 | O=C(c1ccccc1)c1c(-c2ccccc2)sc2nc3ccccc3nc12 | 3% | 18.3% | 3.2% | 29.1% | 2.65% | 11.2%
